# Measured values taken from PubChem BioAssay.
# Inconclusive results are not listed. Calls of active or inactive are those of the source. Unless noted, no rule for the calls is given here.
# Columns and labels:
# [1] = target: ATP-dependent translocase ABCB1 (Homo sapiens) (UniProt P08183); assay: MDR1 (ABCB1) efflux transporter inhibition, cell-based (AID 377; in the data active = fluorescence slope change above about 50%); conditions: MDR1-expressing cells, fluorescent substrate accumulation slope; stronger effect = higher value; concentration not given here
# [2] = hESC survival regulators, cell-based (AID 493140); conditions: human embryonic stem cell survival screen; stronger effect = higher value;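 also: cells exposed to compounds for four days before counting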
# [3] = circadian clock period modulators, cell-based, LOPAC library, luminescence reporter (AID 2774); conditions: circadian reporter cells, at 7 µM, actives lie on both sides;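 also: values are relative to mean of DMSO wells on each plate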
# [4] = liver-stage malaria parasite growth inhibition, primary screen, cell-based, HepG2, luciferase luminescence, HepG2 viability (AID 624349; in the data active = parasite load remaining mostly below about 12%, no sharp cut-off; inactive = mostly above about 10%;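 also: 100% = mean of DMSO negative control wells on the same plate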); conditions: P. berghei liver stage in HepG2, luciferase luminescence, concentration not given here; parasite load remaining: stronger effect = lower value; viability: measured here: HepG2 viability without parasites
# [5] = kinase inhibitors against Plasmodium liver-stage infection, cell-based, known kinase inhibitor set, luminescence, hepatoma host viability (AID 624392); conditions: Plasmodium liver stage in hepatoma cells, luciferase luminescence, concentration not given here; liver cell % of control: measured here: host liver cell viability; parasite % of control: stronger effect = lower value;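 also: infected cells incubated roughly two days before readout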
# [6] = test system: Hepatitis C virus NS3 helicase; assay: HCV NS3 helicase inhibitors, primary screen, biochemical, fluorescence polarization, LOPAC1280 library (AID 687035; in the data active = inhibition above about 37%); conditions: Purified HCV NS3 helicase, Cy5-dT15 ssDNA binding fluorescence polarization; stronger effect = higher value; concentration not given here
# [7] = Cy5 fluorescence quenching or enhancement artefacts, artefact control for HCV NS3 helicase inhibitor project, biochemical, LOPAC1280 (AID 687037); conditions: Cy5-DNA-NS3h complex fluorescence interference counterscreen
# [8] = test system: Neuropilin-2 / VEGF-C interaction (human); assay: inhibitors of NRP2–VEGF-C binding, biochemical, microplate binding format, z-score (AID 743281); conditions: microplate NRP2/VEGF-C binding assay; stronger effect = lower value
# Chain of ATP-dependent translocase ABCB1 (Homo sapiens) (P08183 whole entry, looked up): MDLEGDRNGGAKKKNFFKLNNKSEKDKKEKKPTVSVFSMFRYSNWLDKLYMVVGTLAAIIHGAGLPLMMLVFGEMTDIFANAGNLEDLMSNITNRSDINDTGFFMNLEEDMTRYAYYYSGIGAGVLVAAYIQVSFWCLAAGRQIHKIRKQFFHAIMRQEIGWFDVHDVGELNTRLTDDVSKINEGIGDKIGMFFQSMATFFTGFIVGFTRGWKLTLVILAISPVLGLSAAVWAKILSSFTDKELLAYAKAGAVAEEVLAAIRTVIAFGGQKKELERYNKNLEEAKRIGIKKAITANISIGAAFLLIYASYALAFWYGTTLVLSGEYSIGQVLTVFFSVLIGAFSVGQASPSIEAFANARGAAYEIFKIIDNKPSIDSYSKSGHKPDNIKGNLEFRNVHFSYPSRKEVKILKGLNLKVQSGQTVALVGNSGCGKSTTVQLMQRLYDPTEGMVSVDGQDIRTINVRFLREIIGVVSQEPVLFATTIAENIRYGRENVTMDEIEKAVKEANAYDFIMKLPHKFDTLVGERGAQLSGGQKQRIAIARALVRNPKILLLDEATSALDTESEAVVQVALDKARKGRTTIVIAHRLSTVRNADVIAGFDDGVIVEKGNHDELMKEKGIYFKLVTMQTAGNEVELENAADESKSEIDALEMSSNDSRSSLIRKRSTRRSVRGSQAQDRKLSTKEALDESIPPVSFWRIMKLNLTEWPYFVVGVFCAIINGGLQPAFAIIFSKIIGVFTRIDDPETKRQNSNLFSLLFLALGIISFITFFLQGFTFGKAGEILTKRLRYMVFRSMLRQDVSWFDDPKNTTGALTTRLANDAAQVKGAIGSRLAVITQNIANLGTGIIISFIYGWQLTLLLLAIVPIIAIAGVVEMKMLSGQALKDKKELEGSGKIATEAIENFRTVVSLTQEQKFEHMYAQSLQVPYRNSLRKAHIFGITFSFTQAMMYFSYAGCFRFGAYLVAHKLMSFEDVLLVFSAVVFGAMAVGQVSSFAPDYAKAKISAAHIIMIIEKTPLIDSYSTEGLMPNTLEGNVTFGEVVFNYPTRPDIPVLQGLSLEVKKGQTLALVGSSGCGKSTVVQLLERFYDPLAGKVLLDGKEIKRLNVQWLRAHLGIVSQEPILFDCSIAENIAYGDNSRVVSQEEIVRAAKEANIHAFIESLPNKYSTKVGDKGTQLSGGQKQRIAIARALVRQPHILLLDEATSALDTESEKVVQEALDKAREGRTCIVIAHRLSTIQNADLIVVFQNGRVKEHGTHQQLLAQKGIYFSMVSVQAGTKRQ
smiles,measurement,setting,value
CN1CCC2=C[C@@H](O)C3OC(=O)c4cc5c(cc4C3[C@H]21)OCO5 (stereo not given in full),fluorescence slope change,[1],1.8% (inactive)
same,survival,[2],6.42 (inactive)
CCN(CC)C(=O)N[C@H]1C=C2c3cccc4[nH]cc(c34)C[C@H]2N(C)C1,fluorescence slope change,[1],136% (active)
same,period change,[3],0.33 h (inactive)
same,survival,[2],19.8 (inactive)
same,parasite load remaining,[4],92.5% (inactive)
same,viability,[4],87.9%
CC(=O)O[C@@H]1CC(O[C@@H]2C(C)OC(O[C@@H]3C(C)OC(OC4CCC5(C)C(CCC6C5CC(O)C5(C)C(C7=CC(=O)OC7)CCC65O)C4)C[C@H]3O)C[C@H]2O)OC(C)[C@H]1OC1OC(CO)[C@@H](O)[C@@H](O)[C@@H]1O (stereo not given in full),fluorescence slope change,[1],3% (inactive)
CCC(C)C1OC2(C=CC1C)CC1CC(CC=C(C)C(OC3CC(OC)C(OC4CC(OC)C(O)C(C)O4)C(C)O3)C(C)C=CC=C3COC4C(O)C(C)=CC(C(=O)O1)C34O)O2 (stereo not given),survival,[2],3.5 (inactive)
CCC1C2CC3[C@@H]4N(C)c5ccccc5[C@]45CC(C2[C@H]5O)N3[C@@H]1O (stereo not given in full),fluorescence slope change,[1],67.5% (active)
same,survival,[2],5.33 (inactive)
same,parasite load remaining,[4],65.3% (inactive)
same,viability,[4],70.7%
CN(CC(=O)O)/C(N)=N/P(=O)(O)O,fluorescence slope change,[1],63.4% (active)
C=C1C2C[C@@]3(C4CC5C6(C3C[C@@H]2O)[C@@H](O)CC[C@@]5(C)CN(CC)[C@H]46)[C@@H]1O (stereo not given in full),fluorescence slope change,[1],24.6% (inactive)
same,survival,[2],5.92 (inactive)
COc1cc2c(cc1O)C1Cc3ccc(OC)c(O)c3CN1CC2 (stereo not given),fluorescence slope change,[1],144% (active)
same,survival,[2],1.58 (inactive)
same,parasite load remaining,[4],63.3% (inactive)
same,viability,[4],69.6%
CCN1C[C@]2(COC)CC[C@H](O)C34C5C[C@@H]6C(OC)C[C@@](O)(C5[C@H]6OC(C)=O)[C@@H](CC32)[C@@H]14 (stereo not given in full),survival,[2],21.1 (inactive)
NCC1OC(OC2C(N)CC(N)C(O)C2O)C(N)C(O)C1O (stereo not given),fluorescence slope change,[1],14.1% (inactive)
C[C@H](N)[C@@H](O)c1ccc(O)c(O)c1,fluorescence slope change,[1],17.7% (inactive)
COC(C)C(O)(C(=O)OCC1=CCN2CC[C@H](O)[C@@H]12)C(C)C (stereo not given in full),fluorescence slope change,[1],29% (inactive)
same,survival,[2],1.33 (inactive)
CN(C)Cc1c[nH]c2c(OCc3ccccc3)cccc12,fluorescence slope change,[1],61.1% (active)
CN[C@@H]1CC2(C)OC([C@@H]1OC)n1c3ccccc3c3c4c(c5c6ccccc6n2c5c31)C(=O)NC4 (stereo not given in full),survival,[2],0.333 (inactive)
C[C@H]1O[C@@H](OC2CC[C@]3(C=O)[C@H]4CC[C@]5(C)[C@@H](C6=CC(=O)OC6)CC[C@@]5(O)[C@@H]4CC[C@]3(O)C2)C[C@H](O)[C@@H]1O (stereo not given in full),survival,[2],1.42 (inactive)
CCN1C[C@]2(C)CC[C@H](O)C34C5C[C@H]6C(O)C5[C@](O)(C[C@@H]6OC)C(CC32)[C@@H]14 (stereo not given in full),fluorescence slope change,[1],-10.1% (inactive)
same,survival,[2],6.75 (inactive)
CC1OC(OC2/C=C/C=C/C=C/C=C/CC/C=C/C=C/[C@H](C)[C@@H](O)[C@@H](C)[C@H](C)OC(=O)CC(O)CC(O)CC(O)CCC(O)C(O)C[C@]3(O)CC(O)C(C(=O)O)C(C2)O3)C(O)C(N)C1O (stereo not given in full),fluorescence slope change,[1],108% (active)
same,survival,[2],8.92 (inactive)
same,parasite load remaining,[4],78.6% (inactive)
same,viability,[4],74%
C[C@@H]1CCC2[C@H](C)C3CC[C@@]4(O)[C@@H]5CC(=O)[C@H]6CC(=O)CC[C@]6(C)C5C[C@H]4[C@@H]3CN2C1 (stereo not given in full),fluorescence slope change,[1],16.8% (inactive)
CC1(C)C(C=C(Br)Br)C1C(=O)OC(C#N)c1cccc(Oc2ccccc2)c1 (stereo not given),survival,[2],82.3 (inactive)
COc1ccc(C(=O)OC2C[C@H]3CC[C@@H](C2)N3C)cc1OC (stereo not given in full),survival,[2],13.3 (inactive)
same,parasite load remaining,[4],68.2% (inactive)
same,viability,[4],77.3%
CNS(=O)(=O)c1ccc(-c2ccc(C=C3C(=O)NC(=O)NC3=O)o2)cc1,liver cell % of control,[5],99.7%
same,parasite % of control,[5],111% (inactive)
C=CCN1CC[C@]23c4c5ccc(O)c4O[C@H]2/C(=N\NC(=O)c2ccccc2)CC[C@@]3(O)[C@H]1C5,inhibition,[6],-6% (inactive)
same,fluorescence ratio (interference),[7],0.9 (inactive)
CC(C)C(C(=O)OC(C#N)c1cccc(Oc2ccccc2)c1)c1ccc(Cl)cc1 (stereo not given),survival,[2],79 (inactive)
CC1CC[C@]2(NC1)O[C@H]1C[C@H]3[C@@H]4CC[C@H]5C[C@@H](O)CC[C@]5(C)[C@H]4CC[C@]3(C)[C@H]1[C@@H]2C (stereo not given in full),survival,[2],5.67 (inactive)
same,parasite load remaining,[4],77.7% (inactive)
same,viability,[4],73.9%
O=P(O)(O)Cc1ccccc1,survival,[2],126 (inactive)
NC(N)=NOCC[C@@H](N)C(=O)O,survival,[2],14.8 (inactive)
same,parasite load remaining,[4],70.5% (inactive)
same,viability,[4],75.6%
CN(C(Cc1ccc(OOSOc2cccc3cnccc23)cc1)C(=O)N1CCN(c2ccccc2)CC1)S(=O)(=O)c1cccc2cnccc12 (stereo not given),parasite load remaining,[4],43.1% (inactive)
same,viability,[4],153%
C=C[C@@H]1CN2CCC1C[C@@H]2[C@H](O)c1ccnc2ccccc12 (stereo not given in full),survival,[2],3.33 (inactive)
same,parasite load remaining,[4],71% (inactive)
same,viability,[4],77.6%
NS(=O)(=O)c1ccc(-c2ccc(C=C3C(=O)NC(=O)NC3=O)o2)cc1,liver cell % of control,[5],104%
same,parasite % of control,[5],97.7% (inactive)
CC1CCC2(NC1)O[C@H]1C[C@H]3[C@@H]4CC=C5C[C@@H](O)CC[C@]5(C)[C@H]4CC[C@]3(C)[C@H]1[C@@H]2C (stereo not given in full),survival,[2],4.83 (inactive)
CCCCCCCCCCCCC/C=C/[C@@H](O)[C@@H](N)COP(=O)([O-])OCC[N+](C)(C)C,survival,[2],95.8 (inactive)
N#CC(C#N)=Cc1cc(O)c(O)c([N+](=O)[O-])c1,survival,[2],100 (inactive)
CCC[C@@H]1C[C@@H](C(=O)N[C@H]([C@@H](C)O)[C@H]2O[C@H](SC)[C@H](O)[C@@H](O)C2O)N(C)C1 (stereo not given in full),survival,[2],18.3 (inactive)
CCN(CC)C(=O)N[C@@H]1CC2c3cccc4[nH]cc(c34)CC2N(C)C1 (stereo not given in full),survival,[2],2.5 (inactive)
O=C1Nc2ccc3ncsc3c2/C1=C/c1cnc[nH]1,parasite load remaining,[4],86.4% (inactive)
same,viability,[4],77.5%
N/C(=N\[N+](=O)[O-])N/N=C\c1ccc(-c2cccc([N+](=O)[O-])c2)o1,parasite load remaining,[4],33.3% (inactive)
same,viability,[4],91.9%
CC[C@H]1CN2CCc3cc(OC)c(OC)cc3[C@@H]2C[C@@H]1C[C@H]1NCCc2cc(O)c(OC)cc21,survival,[2],0.333 (inactive)
same,parasite load remaining,[4],8.07% (inactive)
same,viability,[4],49.7%
CN1C2CCC1CC(O)C2 (stereo not given),survival,[2],7.58 (inactive)
same,parasite load remaining,[4],64% (inactive)
same,viability,[4],69.9%
CC(=O)O[C@@H]1CC(O[C@@H]2C(C)OC(O[C@@H]3C(C)OC(OC4CC[C@@]5(C)[C@H](CC[C@]6(C)[C@]5(C)C[C@@H](O)[C@]5(C)[C@@H](C7=CC(=O)OC7)CC[C@@]56O)C4)C[C@H]3O)C[C@H]2O)OC(C)[C@H]1OC1OC(CO)[C@@H](O)[C@@H](O)[C@@H]1O (stereo not given in full),survival,[2],0.333 (inactive)
CC/C=C\C[C@@H](/C=C/C=C\C/C=C\C/C=C\CCCC(=O)O)OO,survival,[2],90.4 (inactive)
O=C1NC(=O)C(=Cc2ccc(-c3ccc([N+](=O)[O-])cc3)o2)C(=O)N1,liver cell % of control,[5],98%
same,parasite % of control,[5],117% (inactive)
CC[C@@H]1/C=C\C=C\C[C@H](C)[C@@H](O)[C@@H](C)C(=O)[C@H](C)[C@@H](O)[C@H](C)C(=O)[C@H](C)[C@@H](O)[C@H](C)/C=C/C(=O)O[C@H]2[C@@H](C)[C@@H](CC1)O[C@@]1(CC[C@@H](C)[C@@H](C[C@H](C)O)O1)[C@@H]2C,outcome,[8],inactive
CCCCC[C@@H](/C=C/C=C\CCCCCCCCCC(=O)O)OO,survival,[2],112 (inactive)
C[C@@H](N)[C@H](O)c1ccccc1,survival,[2],4.42 (inactive)
same,parasite load remaining,[4],62.7% (inactive)
same,viability,[4],76%
[Cl-].[Cl][Pt].[NH2-].[NH2-].c1ccncc1,inhibition,[6],-3% (inactive)
same,fluorescence ratio (interference),[7],0.9 (inactive)
CN1C2CC(=O)CC1C(O)C2 (stereo not given),survival,[2],4.08 (inactive)
